Several values for one entry are separate records, joined by “and”; a condition that tells them apart may be missing. Equal entries are not always repeated. Records with an inconclusive call do not appear. A call without a number means that no potency is given here. Activity calls are given as the source filed them. Calls come from the whole dose curve; as a rule, active = well fitted curve in the direction sought with a large enough effect; inconclusive = small, poorly fitted or top-dose-only effect, or another doubt; inactive = no such curve, though single readings can be large; an effect the other way counts as inactive or inconclusive.

Chain of Ubiquitin carboxyl-terminal hydrolase 1 (Homo sapiens) (O94782 whole entry, looked up): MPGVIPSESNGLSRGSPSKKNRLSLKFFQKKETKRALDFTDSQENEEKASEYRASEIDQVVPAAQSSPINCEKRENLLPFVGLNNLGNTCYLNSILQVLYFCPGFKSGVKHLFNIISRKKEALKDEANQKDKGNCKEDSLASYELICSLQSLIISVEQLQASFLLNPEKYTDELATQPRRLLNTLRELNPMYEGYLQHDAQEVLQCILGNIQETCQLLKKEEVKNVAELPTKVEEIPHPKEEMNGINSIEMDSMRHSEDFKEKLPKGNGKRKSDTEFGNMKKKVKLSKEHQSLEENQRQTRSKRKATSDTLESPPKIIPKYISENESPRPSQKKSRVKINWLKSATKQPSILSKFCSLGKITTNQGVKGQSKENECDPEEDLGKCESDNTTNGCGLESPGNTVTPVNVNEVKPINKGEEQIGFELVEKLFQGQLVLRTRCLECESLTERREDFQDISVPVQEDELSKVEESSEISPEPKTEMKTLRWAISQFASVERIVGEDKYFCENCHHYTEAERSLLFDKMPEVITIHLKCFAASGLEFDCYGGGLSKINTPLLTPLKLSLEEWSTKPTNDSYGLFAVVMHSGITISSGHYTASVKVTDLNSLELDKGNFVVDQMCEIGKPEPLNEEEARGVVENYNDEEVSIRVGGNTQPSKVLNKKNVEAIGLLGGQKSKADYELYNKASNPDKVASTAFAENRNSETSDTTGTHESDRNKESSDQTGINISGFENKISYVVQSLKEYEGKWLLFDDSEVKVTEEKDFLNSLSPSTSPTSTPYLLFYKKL

System in the first experiment: not listed separately
Put plainly: Inducers of the Endoplasmic Reticulum Stress Response (ERSR) in human glioma: Validation (AID 504836). The following applies: human glioma cells, ER stress response reporter; series mostly up to 38.3 µM. The essentials: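 Stably transfected U87-MG glioma cells carrying a GRP78-based luciferase sensor; 16 h compound incubation. Luminescence end-point read 10 min after Bright-Glo addition at room temperature.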
Take `COC(=O)Nc1nc2ccc(C(=O)c3cccs3)cc2[nH]1`: the outcome was inactive.

On to `COC(=O)[C@H]1[C@H]2C[C@@H]3c4[nH]c5cc(OC)ccc5c4CCN3C[C@H]2C[C@@H](OC(=O)c2cc(OC)c(OC)c(OC)c2)[C@@H]1OC`, for which the result was inactive.

For `CC(=O)Nc1nnc(S(N)(=O)=O)s1`, the result was inactive.

Turning to `O=C1Cc2cc(CCN3CCN(c4nsc5ccccc45)CC3)c(Cl)cc2N1`, the result was inactive.

For the molecule `CC(=O)[C@H]1CC[C@H]2[C@@H]3CC[C@H]4C[C@](C)(O)CC[C@]4(C)[C@H]3CC[C@]12C`, the call was inactive.

Consider `CNCCCC1c2ccccc2C=Cc2ccccc21`, for which the outcome was inactive.

Consider `NC(=O)NO`, for which the molecule was called inactive.

On to `COc1ccc([C@@H]2Sc3ccccc3N(CCN(C)C)C(=O)[C@@H]2OC(C)=O)cc1`, for which the molecule was called inactive.

For `CN1CCN(CCCN2c3ccccc3Sc3ccc(C(F)(F)F)cc32)CC1`, the molecule was called inactive.

For `OCCN(CCO)c1nc(N2CCCCC2)c2nc(N(CCO)CCO)nc(N3CCCCC3)c2n1`, the molecule was classed as inactive.

For the molecule `CCN(CC)CCNC(=O)c1cc(Cl)c(N)cc1OC`, the outcome was inactive.

For the molecule `CCC1C(=O)OCC1Cc1cncn1C` (stereo unspecified), the call was inactive.

On to `CN1CCN(C2=Nc3cc(Cl)ccc3Nc3ccccc32)CC1`, for which the call was inactive.

Turning to `CNC1(C)C2CCC(C2)C1(C)C` (stereo unspecified), the call was inactive.

Regarding `N[C@@H]1CONC1=O`, the molecule was classed as inactive.

In the case of `NNCCc1ccccc1`, the outcome was inactive.

Take `CCCNCC(O)COc1ccccc1C(=O)CCc1ccccc1` (stereo unspecified): the call was inactive.

With `CC(=O)O[C@]1(C(C)=O)CC[C@H]2[C@@H]3C=C(Cl)C4=CC(=O)[C@@H]5C[C@@H]5[C@]4(C)[C@H]3CC[C@@]21C`, the result was inactive.

For the next experiment, the target named is Ubiquitin carboxyl-terminal hydrolase 1 (Homo sapiens) (UniProt O94782). Put plainly: Inhibitors of USP1/UAF1: Pilot qHTS (AID 504865). Note: nearly all actives have a fitted effect of over 35% in size. Note: potency is the fitted concentration of half-maximal effect. As to conditions: purified USP1/UAF1, Ub-rhodamine cleavage fluorescence; series mostly up to 114 µM. The essentials:
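USP1/UAF1 complex (1nM) preincubated with compound 15 min at room temperature, then Ub-Rho substrate (150nM final) added. Fluorescence read kinetically at 480/540 nm, 6 reads every 60 seconds. Buffer: 50mM HEPES pH 7.8, 0.5mM EDTA, 0.1 mg/ml BSA, 1mM TCEP, 0.01% Tween-20.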
(In qHTS, concentration-response curves come from the screen itself.)
Take `Clc1cccc(N2CCNCC2)c1`: the Potency entry is “inactive”.

On to `Cc1cc2c(C(C)C)c(O)c(O)c(C=O)c2c(O)c1-c1c(C)cc2c(C(C)C)c(O)c(O)c(C=O)c2c1O`, for which the Potency was 22.4 µM (active) and 31.6 µM (active) and 10 µM (active).

For the molecule `CC(=O)[C@H]1CC[C@H]2[C@@H]3CC[C@H]4C[C@](C)(O)CC[C@]4(C)[C@H]3CC[C@]12C`, the Potency result is “inactive”.

For the origin of these results see PubChem BioAssay (NCATS).
